We go through 14 compounds from PubChem BioAssay (NCI).

SMILES strings stand for the structures. Compounds without any hit were thinned out: in the full panel of roughly 83,000, 20% have a hit.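 A percent growth of 40 corresponds to 60% growth inhibition; 0 means no net growth; -100 means all cells died. Active threshold: below 10.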 A number with no mark means an inactive call. Activity calls are given as the source filed them.

Holding throughout (assay): NCI-60 one-dose screen, 48 h (100 = growth as untreated, 0 = no growth, -100 = all killed)
Details in all cases: 10 µM

Assay [1] deals with HT29 colon.
The subject of assay [2] is SNB-75 CNS.
In assay [3] the test system is SNB-19 CNS.
Assay [4] has as its system U251 CNS.
The subject of assay [5] is PC-3 prostate.
The test system of assay [6] is SK-MEL-5 melanoma.
For assay [7], the system named is UACC-62 melanoma.
The subject of assay [8] is LOX IMVI melanoma.
Assay [9] deals with SK-MEL-28 melanoma.
In assay [10] the test system is SK-MEL-2 melanoma.

For the compound `COc1ccc2c(c1)sc1nc(-c3ccccc3)c(-c3ccc(O)c(OC)c3)n12`, the growth in assay [1] is 21.5%; in assay [2], 77.6%; in [3], 80.4%; in assay [4] it was 41.7%; in [5], 82.3%; in assay [6], 55.5%. The growth was 66.2% in assay [7], 61.5% in assay [8], 73.6% in assay [9] and 49.8% in assay [10].
Consider `COc1ccc(-c2nc(-c3nc4ccc(Cl)cc4[nH]3)c3ccccn23)cc1`, for which the growth in assay [1] was 34.7%; in [2], -89.4% (active); in assay [3], 20.3%; in [4], 7.5% (active); in [5], 55.9%; in assay [6], 50.7%. The growth was 82.5% in assay [7], 30.4% in [8], 12% in assay [9] and 41% in [10].
For `O=C1/C(=C\c2ccc(Cl)cc2)CN(C(=O)c2ccccc2)C/C1=C\c1ccc(Cl)cc1`, the growth in assay [1] is -84.9% (active); in assay [2] it was 51.4%; in assay [3] it was 68.2%; in assay [4], -74% (active); in assay [5], 25.8%; in [6] it was 66.8%. In addition, the growth in [7] was 34.6%; in assay [8], -51.8% (active); in assay [9], 59.7%; in assay [10] it was 87.1%.
Consider `COc1ccc2c(c1)O/C(=C\c1ccc([N+](=O)[O-])s1)C2=O`, for which the growth is -12.3% (active) in assay [1]; 55.5% in assay [2]; 67.3% in assay [3]; 14.7% in [4]; 14% in assay [5]; 60% in [6]. The growth is 30.6% in [7], 15.7% in [8], 81.4% in [9] and 55.3% in assay [10].
`CCCCCCCCCCCCCCCCN(C(C)c1ccccc1)S(=O)(=O)c1ccc(OC)c(N)c1` (stereo not given): the growth in assay [1] is 100%; in assay [2], 91.5%; in assay [3], 120%; in assay [4], 100%; in assay [5] it was 101%; in assay [6], 109%. Further, the growth in assay [7] is 103%; in [8], 91.7%; in assay [9] it was 109%; in assay [10], 120%.
As to `CCCCC/C=C/C(=O)CCc1ccc(O)c(OC)c1`, the growth in [1] was 93.1%; in [2] it was 63%; in assay [3], 87.1%; in [4], 79.6%; in assay [5] it was 55.8%; in [6], 97.7%. Besides, the growth in assay [7] was 83.1%; in [8], 23.7%; in assay [9], 95.8%; in [10], 121%.
`Fc1ccc(-c2nnc(-c3c(-c4ccc(F)cc4)nc4ccccn34)o2)cc1`: the growth in [1] is 79.2%; in assay [2], 37.4%; in assay [3], 92.8%; in assay [4] it was 81.2%; in assay [5], 84.6%; in assay [6], 80.4%. In addition, the growth in assay [7] was 92.2%; in assay [8], 65.4%; in [9], 85%; in [10], 120%.
As for `CCCCCCCCCCCC[n+]1ccc(C(N)=O)cc1`, the growth is 5.01% (active) in assay [1]; -4.25% (active) in [2]; 18.6% in assay [3]; -3.1% (active) in [4]; -18.2% (active) in [5]; -6.99% (active) in assay [6]. Moreover, the growth in assay [7] is 29%; in assay [8] it was 25.6%; in assay [9] it was 57.8%; in assay [10], 30.9%.
As for `COc1cc2cc3c(nc2cc1OC)CCN3Cc1ccc(NC(=O)Nc2cc(C(F)(F)F)cc(C(F)(F)F)c2)cc1`, the growth is 76.7% in [1]; 69.1% in assay [2]; 71.9% in [3]; 64.1% in [4]; 39.6% in [5]; 89.9% in assay [6]. In addition, the growth is 80.7% in assay [7], 75.4% in assay [8], 98.5% in assay [9] and 80.2% in [10].
In the case of `Nc1ccc2c(c1)Cc1cc(N)c(Br)cc1-2`, the growth in [1] was 107%; in [2] it was 67.1%; in assay [3] it was 114%; in assay [4], 108%; in assay [5] it was 96.9%; in [6], 97.8%. In addition, the growth is 96.7% in assay [7], 96.8% in assay [8], 115% in [9] and 116% in assay [10].
With `CCN(CC)CCSCCCNc1c2ccc(Cl)cc2nc2ccc(OC)cc12`, the growth in assay [1] was -58.1% (active); in [2] it was -97.8% (active); in assay [3], -38.4% (active); in [4], -70.6% (active); in [5], -30.3% (active); in assay [6] it was -99.1% (active). Besides, the growth in assay [7] was -72.9% (active); in assay [8] it was -80% (active); in assay [9], -67% (active); in assay [10], -77.5% (active).
Regarding `c1ccc(CO[C@H]2CO[C@H]3[C@@H]2OC[C@H]3OCc2ccccc2)cc1`, the growth was 107% in assay [1]; 111% in assay [2]; 101% in [3]; 104% in assay [4]; 90.6% in [5]; 101% in assay [6]. For the same compound, the growth was 95.9% in assay [7], 98.4% in assay [8], 105% in [9] and 104% in [10].
As for `COc1ccc(/C=C/C(=O)Nc2ccc(-c3nc4ccc(OC)cc4s3)cc2)cc1`, the growth in [1] is 110%; in [2] it was 102%; in assay [3], 105%; in assay [4] it was 109%; in assay [5], 101%; in assay [6] it was 104%. The growth in [7] was 108%; in [8], 92.3%; in assay [9], 111%; in [10], 105%.
`Nc1ccc2c(c1)C1(CCC2)NC(=O)NC1=O` (stereo not given): the growth is 104% in [1]; 90.2% in assay [2]; 96.6% in [3]; 91.5% in assay [4]; 92% in [5]; 98.6% in assay [6]. In addition, the growth in assay [7] was 106%; in assay [8], 97.7%; in [9], 113%; in assay [10], 99.7%.
